Screening results: PubChem BioAssay, The Scripps Research Institute Molecular Screening Center
A selection: hits, their analogues and other compounds. The true share with any hit is near 2.8%.
PME-1 inh = PME-1 (human) inhibition; Q9Y570; recombinant PME-1, FP-Rh probe fluorescence polarization; inhibition, % at 5.9 µM; 0.53% of 320,000 active;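 active means inhibition above the campaign mean of all compounds plus 3 SD, cut at about 26% in these data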;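 further: competitive labeling of PME-1 active site by serine hydrolase directed probe; inhibitors block probe labeling so polarization falls and inhibition rises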
pPAFAH inh = pPAFAH (human) enzyme inhibition; recombinant pPAFAH, FP-rhodamine probe fluorescence polarization; 1.5% of 330,000 active; AID 463082; inhibition, % at 3.39 µM; Q13093;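 active means inhibition above the mean inhibition across the screen plus 3 SD, cut at about 25% in these data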;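 further: inhibitors block binding of the rhodamine activity-based probe so polarization drops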
PAFAH1B3 inh = inhibitors of human PAFAH1B3 | inhibition, % at 3.39 µM | recombinant PAFAH1B3, FP-rhodamine probe, fluorescence polarization | AID 492972 | 0.28% of 340,000 active | Q15102;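 active means inhibition above the screen-wide average of all tested compounds plus 3 SD, cut at about 25% in these data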
Target sequence (Q15102 whole entry, looked up): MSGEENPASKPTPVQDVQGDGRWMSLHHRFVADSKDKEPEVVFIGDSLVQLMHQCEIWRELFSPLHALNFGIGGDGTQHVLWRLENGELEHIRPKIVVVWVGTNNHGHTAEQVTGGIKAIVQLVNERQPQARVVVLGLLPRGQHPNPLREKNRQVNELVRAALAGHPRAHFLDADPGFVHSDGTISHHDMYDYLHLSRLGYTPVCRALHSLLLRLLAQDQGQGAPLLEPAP
PAFAH2 inh = inhibitors of human PAFAH2. recombinant PAFAH2, FP-rhodamine activity probe, fluorescence polarization. inhibition, % at 3.39 µM. 0.99% of 340,000 active;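 active means inhibition above the mean over all tested compounds plus 3 SD, cut at about 30% in these data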;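 further: inhibitors block probe labeling of enzyme so polarization drops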
Fam108B inh = counter-screen for RBBP9 inhibitors: inhibitors of mouse Fam108B; recombinant Fam108B, FP-Rh probe fluorescence polarization; inhibition, % at 9.51 µM; 0.33% of 300,000 active; AID 1947;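 active means inhibition above the screen mean inhibition plus 3 SD, computed separately per campaign, cut at about 18% in these data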;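 further: inhibitors lower polarization as less probe binds the enzyme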
PAFAH1B2 inh = PAFAH1B2 (human) inhibition. P68402. recombinant PAFAH1B2, FP-rhodamine activity probe, fluorescence polarization. inhibition, % at 3.39 µM. 1.2% of 340,000 active. AID 492953;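 active means inhibition above the mean of all tested compounds plus 3 SD, cut at about 24% in these data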
Target sequence (P68402 whole entry, looked up): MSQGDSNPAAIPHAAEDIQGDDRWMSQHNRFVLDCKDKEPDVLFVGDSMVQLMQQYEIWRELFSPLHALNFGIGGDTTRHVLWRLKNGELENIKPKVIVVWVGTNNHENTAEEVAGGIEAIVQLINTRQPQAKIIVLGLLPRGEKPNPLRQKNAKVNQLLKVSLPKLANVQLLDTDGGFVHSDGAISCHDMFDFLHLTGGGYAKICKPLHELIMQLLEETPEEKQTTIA
Numbers stand for hits; 0 = inactive; - = no result given.

SMILES	PME-1 inh	pPAFAH inh	PAFAH1B3 inh	PAFAH2 inh	Fam108B inh	PAFAH1B2 inh
CC(C#N)N1CCN(S(=O)(=O)c2ccc3c(c2)CCC3)CC1 (configuration not stated)	0	0	0	0	-	0
COCCNC(=O)C1CCCN(S(=O)(=O)c2ccc3c(c2)CC(C)N3C(=O)C2CC2)C1 (configuration not stated)	0	0	0	0	0	0
O=C(Nc1ccc(Cl)cn1)c1cc2c(s1)-c1ccccc1OC2	0	0	0	0	0	0
Cc1ccc(S(=O)(=O)N2CCOCC2)cc1NC(=O)CNc1ccccc1N1CCCC1=O	-	-	0	0	-	0
O=C1/C(=C/c2cccs2)CCC/C1=C\c1cccs1	0	29.1	0	0	0	0
CCCn1c(=O)c(C(=O)OCC)c(O)c2cc(Br)ccc21	0	0	0	0	0	0
Cc1c(NC(=O)C23CC4CC(CC(C)(C4)C2)C3)c(=O)n(-c2ccccc2)n1C	0	0	0	50	0	35
COc1ccc(-c2cc(C(F)(F)F)nc(SCc3cccc(C(=O)O)c3)n2)cc1	0	0	0	0	0	0
COc1ccc(C2=CC3=CC(=O)C(C)(O)C(=O)C3=CO2)cc1 (configuration not stated)	0	38.0	-	-	0	-
COc1cc2c(cc1OC)C1=NC(=O)CN1C(SCc1ccc(C)cc1)=N2	0	0	0	0	0	0
O=C(O)c1cccc(N2C(=O)CSC2c2ccccc2)c1 (configuration not stated)	0	0	0	0	0	27.4
Cc1ccc(CSC2=Nc3sccc3C3=NC(=O)CN23)cc1	0	27	0	0	0	0
Nc1ccccc1Nc1nc2ccccc2[nH]1	0	0	0	0	0	0
CC(NC(N)=O)C12CC3CC(CC(C3)C1)C2 (configuration not stated)	0	0	0	0	0	25.8
COc1ccc(Br)c(C(=O)OCC(=O)NC2CC2)c1	0	0	0	0	-	0
Cc1ccc2cc(C3C(C#N)=C(N)Oc4c3ccc3cccnc43)c(=O)[nH]c2c1 (configuration not stated)	0	27	0	0	0	0
O=C(CCS(=O)(=O)c1ccc(Cl)cc1)NCCC1=CCCCC1	0	0	0	0	0	0
Cc1ccc(-c2nc(Nc3ccccc3)n[nH]2)cc1	41	0	0	0	0	0
O=C(OCc1ccc(Cl)c(Cl)c1)c1ccc[nH]1	0	0	0	47	0	0
Cc1cccc(-n2ccnc2SCC(=O)Nc2cccc(S(=O)(=O)NC3=NCCC3)c2)c1C	-	-	0	0	-	0
O=C(/C=C/c1ccc(O)c(O)c1)OCCc1ccccc1	0	0	0	0	0	34
N#C/C(=C\c1cccnc1)c1nc2c(s1)CCCC2	0	0	0	0	0	0
Cc1c(NC(=O)C(C)OC(=O)c2ccc([N+](=O)[O-])s2)c(=O)n(-c2ccccc2)n1C (configuration not stated)	0	30	33	0	0	0
CN1CCN(CCC=C2c3ccccc3Sc3ccc(S(=O)(=O)N(C)C)cc32)CC1	0	28	0	0	0	0
Nc1ccc(Nc2nc3ccccc3[nH]2)cc1	40	0	0	0	0	0
SMILES	PME-1 inh	pPAFAH inh	PAFAH1B3 inh	PAFAH2 inh	Fam108B inh	PAFAH1B2 inh
COc1cc(/C=N/NC(=O)c2ccc(COc3ccccc3Cl)o2)cc(Br)c1O	0	32	0	0	0	0
O=Cc1ccc(N2N=C(c3ccccc3)CC2c2ccccc2)cc1 (configuration not stated)	0	30.4	0	0	0	0
Cn1c2c(c3ccccc31)CCN(CCCCN1CCN(c3ccccc3)CC1)C2=O	-	-	0	0	-	0
CC1C/C(=N\NC(=O)c2ccc(NS(=O)(=O)c3ccc(Br)cc3)cc2)CC(C)(C)C1 (configuration not stated)	0	0	0	0	0	25.5
O=C1[C@@H]2Cc3c([nH]c4ccccc34)C(c3cccc([N+](=O)[O-])c3)N2C(=O)CN1C1CCN(Cc2ccccc2)CC1 (some centres not stated)	0	0	0	0	0	0
COC1OC(COC(=O)c2ccccc2)C(OC(=O)c2ccccc2)C1OC(=O)c1ccccc1 (configuration not stated)	0	0	0	0	0	0
O=C(OCCN(C1=NS(=O)(=O)c2ccccc21)c1ccc(Cl)cc1)c1ccco1	27	0	0	0	0	0
CC1(COS(N)(=O)=O)CCCCC1	0	0	0	0	0	34.6
CCOC(=O)c1ccc(NC(=O)C2(c3ccccc3)CCOCC2)cc1	0	0	0	0	0	0
